Consider 16 molecules from PubChem BioAssay (Tox21).

Where “and” joins values, the source holds several entries; their conditions need not be identical. Equal entries are not always repeated. Inconclusive results are not listed. A structure can be active in one record and inactive in another. Calls of active or inactive are those of the source. Calls follow the shape of the dose curve; as a rule, active = well fitted inhibition curve with a large enough effect in the repeat runs; inconclusive = weak or mixed curves; inactive = no such curve, though single readings can be large or run the other way.
Potency is read from the fitted curve at half-maximal effect.

The target of this assay is Aromatase (Homo sapiens) (UniProt P11511). Nature of the assay: qHTS assay to identify aromatase inhibitors (AID 743083). Also: nearly all actives have a fitted effect of over 55% in size. As to conditions: MCF-7 aro ERE, testosterone-driven ERE luciferase, 24 h; series mostly up to 70.3 µM.
Sequence of Aromatase (Homo sapiens) (P11511 whole entry, looked up): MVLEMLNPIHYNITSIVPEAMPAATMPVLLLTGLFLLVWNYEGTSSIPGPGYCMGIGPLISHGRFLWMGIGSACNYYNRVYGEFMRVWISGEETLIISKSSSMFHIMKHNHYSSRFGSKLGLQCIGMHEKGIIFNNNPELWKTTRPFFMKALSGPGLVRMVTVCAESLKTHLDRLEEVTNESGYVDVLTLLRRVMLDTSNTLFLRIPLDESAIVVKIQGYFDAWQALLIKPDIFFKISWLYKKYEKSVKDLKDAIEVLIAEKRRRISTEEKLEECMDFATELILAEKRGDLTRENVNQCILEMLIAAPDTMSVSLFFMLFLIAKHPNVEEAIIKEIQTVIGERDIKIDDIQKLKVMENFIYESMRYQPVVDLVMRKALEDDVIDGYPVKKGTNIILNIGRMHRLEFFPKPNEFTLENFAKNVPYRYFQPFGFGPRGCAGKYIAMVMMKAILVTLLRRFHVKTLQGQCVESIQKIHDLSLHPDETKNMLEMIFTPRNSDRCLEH
Consider `CCCCCCCCCCOCC(O)CN` (stereo unspecified), for which the Potency is 33.5 µM (active).

On to `O=C1NC2CCCCN2C12CCN(CCCN1c3ccccc3CCc3ccc(Cl)cc31)CC2` (stereo unspecified), for which the Potency was 23.7 µM (active).

On to `CCN(CC)CCNc1ccc(CO)c2sc3ccccc3c(=O)c12`, for which the Potency entry is “inactive”.

`Cc1nc(Nc2ncc(C(=O)Nc3c(C)cccc3Cl)s2)cc(N2CCN(CCO)CC2)n1`: the Potency was 1.33 µM (active).

For `C=C[C@](C)(O)CC[C@@H]1[C@@]2(C)CCCC(C)(C)[C@@H]2CC[C@@]1(C)O`, the Potency was 54.5 µM (active).

On to `COc1cc(C=C2CCC/C(=C\c3ccc(O)c(OC)c3)C2=O)ccc1O`, for which the Potency was 21.1 µM (active).

Turning to `CCCCCCCC/C=C\CCCCCCCC(=O)NCc1ccc(O)c(OC)c1`, the Potency entry was “inactive”.

In the case of `CCCCOc1ccc(C(=O)CCN2CCCCC2)cc1`, the Potency entry is “inactive”.

Turning to `CNC(=O)c1cc(Oc2ccc(NC(=O)Nc3ccc(Cl)c(C(F)(F)F)c3)cc2)ccn1`, the Potency is 11.9 µM (active).

With `CC=O`, the Potency was 5.08 µM (active).

Consider `CC(C)(C)CC(C)(C)c1ccccc1O`, for which the Potency is 48.8 µM (active).

In the case of `C=C(c1ccc(C(=O)O)cc1)c1cc2c(cc1C)C(C)(C)CCC2(C)C`, the Potency result is “inactive and 61.1 µM (active)”.

Take `O[C@@H](c1cc(C(F)(F)F)nc2c(C(F)(F)F)cccc12)[C@H]1CCCCN1`: the Potency is 23.7 µM (active).

Take `CCN(CC)CCCN(c1ccccc1)C1Cc2ccccc2C1`: the Potency was 26.6 µM (active).

Turning to `COc1cccc(CCc2ccccc2OCC(CN(C)C)OC(=O)CCC(=O)O)c1` (stereo unspecified), the Potency result was “inactive”.

As to `COCC(=O)O[C@]1(CCN(C)CCCc2nc3ccccc3[nH]2)CCc2cc(F)ccc2[C@@H]1C(C)C`, the Potency is 13.3 µM (active).
